Test results taken from PubChem BioAssay AID1259415 (National Center for Advancing Translational Sciences (NCATS), 2018).
Screen size: about 410,000 compounds; about 18,000 (4.4%) were called active. About 7% were inconclusive and are not listed. No stated cut-off is given here; in the data, active means activity change below about -60%; inconclusive means no clear call, values can overlap the other calls; inactive means above about -39%. Many of the other results were omitted from the sample, so actives are more common in it than they were.

Experiment: qHTS Assay for inhibitors of the human cytomegalovirus (HCMV)
Settings: HFF cells, HCMV-luciferase reporter, 72 h; at 57.5 µM; hits give low values
Procedure, shortened: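 After 16 h attachment at 37C, HFF cells received test compound and HCMV-luciferase (1 PFU/cell); reporter luminescence read 72 h later, data normalized against buffer-only and known inhibitor Salinomycin.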
On the % scale 0 is the no-effect control and ±100 the full control effect.

Compound | activity change, negative = inhibition
CCCN(CCC)CCNC(=O)Cn1cnc2sc(C)c(S(=O)(=O)N3CCC(C)CC3)c2c1=O | 3.59% (inactive)
O=C(NCCc1ccccn1)c1cc(C(=O)C2CCCCC2)c[nH]1 | 24.3% (inactive)
O=C(NC1CCC(O)CC1)c1ccc(S(=O)(=O)NCc2ccco2)cc1 (centres undefined) | -14.7% (inactive)
CCNC(=O)c1cc2n(n1)CCCN(Cc1ccc(C)cc1)C2=O | -3.42% (inactive)
Cn1c(=O)c2[nH]c(NCC3CCCO3)nc2n(-c2ccccc2)c1=O (centres undefined) | -3.27% (inactive)
Cc1nn(C(C)C(=O)N2CCOCC2)c(=O)c2nn(-c3ccccc3)c(C)c12 (centres undefined) | -17.5% (inactive)
COC(=O)c1c(NC(=O)c2cc(=O)c3c(C)cc(C)cc3o2)sc2c1CCCC2 | 17.7% (inactive)
COc1cccc(C(O)c2nc(-c3ccc(C)c(C)c3)cs2)c1 (centres undefined) | -60.7% (active)
CC(=O)c1c(C)[nH]c(C(=O)COc2ccc3c(C)cc(=O)oc3c2)c1C | -31.5% (inactive)
Cc1c(Cl)cccc1NC(=O)Cn1cc(C(=O)c2cccs2)c2ccccc21 | -95.6% (active)
CCOc1ccc(OCC)c(NS(=O)(=O)c2ccc3[nH]c(=O)ccc3c2)c1 | 17.6% (inactive)
CCOC(=O)[C@H]1[C@H]2COc3ccc(Br)cc3[C@@H]2N2C(=O)CN(C)C(=O)[C@@]12C | 4.78% (inactive)
COC(=O)c1ccc2nc(-c3ccc(Cl)cc3)c(Cc3cccc(F)c3)n2c1 | -17.1% (inactive)
O=C(c1ccco1)N1CCN(C(=O)C2c3ccccc3Oc3ccccc32)CC1 | -21.7% (inactive)
COc1ccc(N2C(=O)C(CC(=O)Nc3ccccc3)N(Cc3ccc(OC)c(OC)c3)C2=O)cc1 (centres undefined) | 38.3% (inactive)
Cc1ccc(-n2cnc3cc(C(=O)NCCC4=CCCCC4)ccc32)cc1Cl | -19.6% (inactive)
CC(=O)Nc1ccc(NC(=O)C2CCCN(S(=O)(=O)c3ccc4c(c3)CCCC(=O)N4)C2)cc1 (centres undefined) | 20.2% (inactive)
Cc1ccc(OCC(=O)Nc2ccc(Cl)c(-c3nc4ccccc4[nH]3)c2)cc1C | -26.2% (inactive)
CC1(C)C2CC=C(/C=N/NC(=O)c3ccc(Cl)cc3)C1C2 (centres undefined) | 23.1% (inactive)
C=CCOC(=O)C1=C[C@@H](c2ccc3c(c2)OCO3)C[C@@H](OCCCCO)O1 | 20.6% (inactive)
CC(C)c1ccc(NC(=O)CN(C)S(=O)(=O)c2ccc3c(c2)c(=O)n(C)c(=O)n3C)cc1 | -106% (active)
C=CCC(C(=O)c1ccccc1)[N+](C)(C)CC=C (centres undefined) | 12.4% (inactive)
O=C(Nc1ccc2c(c1)OCO2)c1cc(-c2cccc(Cl)c2)on1 | 11.5% (inactive)

Compound | activity change, negative = inhibition
O=C(NC(Nc1nc2ccc([N+](=O)[O-])cc2s1)(C(F)(F)F)C(F)(F)F)c1ccccc1 | -103% (active)
O=C(NNc1nc(N2CCCC2)nc(N2CCCC2)n1)c1ccccc1 | -66.4% (active)
Cc1ccc2[nH]c(=O)c(CN3CCCCC3)c(-c3ccccc3)c2c1 | 11.7% (inactive)
Cc1ccc(NC(=O)CCCNC(=O)c2ccc(Cl)cc2)cc1S(=O)(=O)N1CCCCC1 | -15.5% (inactive)
CSc1ccc(C2C(C(=O)Nc3ccccc3)=C(C)Nc3nc4ccccc4n32)cc1 (centres undefined) | 8.38% (inactive)
C/C(Cc1ccccc1)=N\NC(=O)CNC(=O)c1ccccc1Cl | 22.5% (inactive)
CCOC(=O)c1cc2c(=O)n3ccccc3nc2n(CC2CCCO2)c1=NC(=O)c1ccccc1Br (centres undefined) | 24.4% (inactive)
CSc1ncc(C(=O)NCc2ccccc2Cl)c(C(F)(F)F)n1 | -2.41% (inactive)
Cc1c(Cl)cccc1NC(=O)C1CCCN(C(=O)c2cnn(-c3ccccc3)c2-n2cccc2)C1 (centres undefined) | -29.6% (inactive)
CCN(CC)C(=O)c1ccc(NC(=O)c2cc(-n3cnnc3)ccc2Cl)cc1 | 34.8% (inactive)
Cc1ccc(C2c3[nH]c4ccccc4c3CCN2C(=O)c2cccc(C)c2)cc1 (centres undefined) | -22.4% (inactive)
NS(=O)(=O)c1ccc(CCNC(=O)COC(=O)COc2cccc(C(F)(F)F)c2)cc1 | -3.4% (inactive)
O=C(CN1CCSCC1)N/N=C/c1ccc(F)cc1F | -10.6% (inactive)
CCCNC(=O)C1CCN(c2nc3ccc(C)cc3[nH]2)CC1 | 0% (active)
Cc1cccc(OCCCC(=O)Nc2ccc(S(=O)(=O)N3CCCC3)cc2)c1 | 10.4% (inactive)
COc1cc(C(CC(=O)NCCC(C)C)N2Cc3ccccc3C2=O)cc(OC)c1OC (centres undefined) | 22.7% (inactive)
CCOC(=O)N1CCN(Cc2nc3c(c(=O)n(C)c(=O)n3C)n2Cc2ccccc2)CC1 | -2.17% (inactive)
COc1ccccc1CN1CCCC(N2CCN(c3ccc(F)cc3)CC2)C1 (centres undefined) | -1.19% (inactive)
Cn1cc([N+](=O)[O-])c(C(=O)Nc2ccc3c(c2)OCCO3)n1 | -91% (active)
CCCCN(CC)CCCNC(=O)c1nn(C)c2c1CS(=O)(=O)c1ccccc1-2 | -8.91% (inactive)
Cc1cc(NC(=O)/C=C/C(=O)N(c2ccccc2C)C(C(=O)NC2CCCC2)c2ccc(F)cc2)no1 (centres undefined) | -73.5% (active)
COc1ccc(CCNC(=O)CCCn2c(=O)c3ccccc3n(Cc3ccc(C)cc3)c2=O)cc1OC | 8.21% (inactive)
O=C(CCC1CCCN(C(=O)c2ccc(F)c(F)c2)C1)N1CCN(c2ccccn2)CC1 (centres undefined) | -29.8% (inactive)

Compound | activity change, negative = inhibition
CN(CCCC(=O)Nc1nccs1)S(=O)(=O)c1ccc(Cl)cc1 | -64.7% (active)
COc1ccc(NC(=O)C(C)SCc2ccccc2)cc1 (centres undefined) | -10.8% (inactive)
CCCCCCCCCCCCn1ccc(=N)cc1 | -96.6% (active)
COc1cc(OC)cc(C2=Cc3ccccc3C(CC(=O)c3ccco3)N2c2ccc(-c3cnc(OC)nc3)cc2)c1 (centres undefined) | 18.6% (inactive)
O=C(CSc1nn(-c2ccc(F)cc2)c(=S)s1)NC1CCS(=O)(=O)C1 (centres undefined) | -34.3% (inactive)
COc1ccc(CCNC(=O)c2cc(=O)c3c(C)cc(C)cc3o2)cc1OC | -6.54% (inactive)
CCOc1ccc(N(C)S(=O)(=O)c2cc(-c3cnc(C)o3)ccc2OC)cc1 | -20.5% (inactive)
CCOc1cc2[nH]c(=S)n(CCCN3CCCC3=O)c(=O)c2cc1OCC | -13% (inactive)
CCN(C(=O)c1ccc(Br)cc1)c1ccccc1 | 7.23% (inactive)
COC(=O)c1c(NC(=O)c2ccc(Cl)c(Cl)c2)sc2c1CCCC2 | 15% (inactive)
C=C(C)CNC(=S)Nc1ccc(S(=O)(=O)Nc2cnc3ccccc3n2)cc1 | -30.9% (inactive)
O=C(Nc1ccn(Cc2ccccc2)n1)c1n[nH]c([N+](=O)[O-])c1Cl | -0.724% (inactive)
COc1ccc(-c2csc(NC(=O)c3ccc(N4C(=O)CCC4=O)cc3)n2)cc1OC | -70.7% (active)
CCC(CC)C(=O)Nc1ccc(S(=O)(=O)Nc2nccs2)cc1 | -32.7% (inactive)
Cc1ccc(C)c(N2CCN(C(=O)CCc3c(C)nc4c(c3C)c(=O)n(C)c(=O)n4C)CC2)c1 | -21.4% (inactive)
CCOC(=O)c1ccccc1NC(=O)CCc1c(C)nc2c(c1C)c(=O)n(C)c(=O)n2C | 5.18% (inactive)
CC(C)(C)CC(C)(C)NCC(O)COCCOc1ccc(Br)cc1 (centres undefined) | -100% (active)
O=C(CSc1nnc(N2CCOCC2)n1-c1cccc(F)c1)N1CCN(c2ccccn2)CC1 | -18.8% (inactive)
O=C(CCc1cn(Cc2ccc(F)cc2)c2ccccc12)NC1CCCCC1 | 4.53% (inactive)
CCOC(=O)NN1C(=O)c2ccccc2NC1c1cccc(O)c1 (centres undefined) | -96.9% (active)
O=C(CC(O)(C(F)(F)F)C(F)(F)F)Nc1ccc(Cl)c(Cl)c1 | -103% (active)
Cc1cccc(N(CC(O)CN(C)C)S(=O)(=O)c2ccccc2)c1 (centres undefined) | -26.4% (inactive)
COc1ccc2c(c1)C(NS(=O)(=O)OCC(Cl)(Cl)Cl)CCC2 (centres undefined) | -21% (inactive)

Compound | activity change, negative = inhibition
CC(C(=O)N1CCN(c2ccccc2F)CC1)c1ccc([N+](=O)[O-])cc1 (centres undefined) | -11.5% (inactive)
Cn1cc(C(=O)NCc2ccccc2F)cn1 | 3.61% (inactive)
Cc1cccc(C(=O)N2CCc3cc(CNC(=O)Cc4ccc(F)cc4)ccc32)c1 | 5.96% (inactive)
CCc1cc2c(NC(Cc3ccccc3)C(=O)O)ncnc2s1 (centres undefined) | 32.8% (inactive)
C=CCOc1c(CNn2cn[nH]c2=S)cccc1OC | -4.48% (inactive)
COc1ccc(OC)c(NC(=O)C2(C)CCN2C(=O)Cc2ccccc2)c1 (centres undefined) | -33.9% (inactive)
CCOC(=O)C1=C(c2ccccc2)Nc2ncnn2C1c1ccc(Cl)cc1 (centres undefined) | -113% (active)
CCOC(=O)C1Cn2c(nc3c(c2=O)C(C)(CC)Cc2ccccc2-3)S1 (centres undefined) | -19.7% (inactive)
CCCCOc1ccc(Cl)cc1CSc1nncn1N | -20.2% (inactive)
COc1cc(CC(=O)Nc2nc(-c3ccc(F)c(F)c3)cs2)cc(OC)c1OC | -77.3% (active)
CC(C)S(=O)(=O)c1oc(-c2ccc(F)cc2)nc1S(=O)(=O)c1ccc(F)cc1 | -98.8% (active)
CCOC(=O)c1c(S(=O)(=O)N2CCCC(C(=O)NCc3ccc(F)cc3)C2)c(C)n(CC)c1C (centres undefined) | -1.02% (inactive)
O=C(CN1CCN(Cc2ccc(Cl)cc2)C1=O)NCc1ccc(F)cc1 | -24.9% (inactive)
CCOc1ccc(NC(=O)C(CC(C)C)N2Cc3ccccc3C2=O)cc1 (centres undefined) | 9.79% (inactive)
CN(Cc1ccccc1)S(=O)(=O)c1ccc(F)c(C(=O)Nc2cccc(Cl)c2Cl)c1 | 6.47% (inactive)
Cc1cc(C)cc(NC(=O)c2cnc3sc(N4CCCC4)nn3c2=O)c1 | -28.7% (inactive)
CC(C)(C)OC(=O)N[C@H](C(=O)OC(C)(C)C)c1ccc(Br)cc1 | -16.8% (inactive)
CCOc1ccccc1N1CN(Cc2ccccc2)CNC1=S | -2.1% (inactive)
CCN1CCN(C(=O)C2CCN(S(=O)(=O)c3cc(Cl)ccc3Cl)CC2)CC1 | 10.9% (inactive)
Cc1cccc(NC(=O)c2ccc(F)c(S(=O)(=O)N(C)C3CCCCC3)c2)c1 | -81.6% (active)
